# High-throughput results (PubChem)
# GDH-TPI counter = counter-screen for M. tuberculosis FBA inhibitors: GDH-TPI coupled enzymes. inhibition, % at 4.8 µM. AID 588335. GDH-TPI coupled enzyme counterscreen, NADH absorbance. actives 1.2% (n = 360,000); in the data active means inhibition above about 30%;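 further: 0% = DMSO wells and 100% = wells lacking the enzyme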
# Mtb FBA inh = inhibits M. tuberculosis FBA enzyme. inhibition, % at 1 µM. actives 2.3% (n = 360,000). purified M. tuberculosis FBA, fluorescence read-out. P9WQA3; in the data active means inhibition above about 27%;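 further: 0% = vehicle and 100% = reference inhibitor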
# BoNT-F LC inh = blocks Botulinum neurotoxin F light chain protease. inhibition, % at 10 µM. actives 0.22% (n = 360,000). AID 588497. Multiplex microsphere protease cleavage assay, flow cytometry; in the data active means inhibition above about 35%, passing the limit was not always enough; inconclusive means no clear call, values can overlap the other calls; further: plate controls were buffer without enzyme for full effect and enzyme alone for no effect
# Anthrax LF prot = inhibitors of Bacillus anthracis lethal factor protease; P15917; multiplex microsphere protease cleavage assay, LF; inhibition, % at 10 µM; actives 0.12% (n = 360,000); AID 588501; further: plate controls were buffer without enzyme for full effect and enzyme alone for no effect
# BoNT-A LC inh2 = BoNT A light chain protease inhibition | AID 588499 | actives 0.17% (n = 360,000) | multiplex microsphere protease substrate cleavage, flow cytometry | inhibition, % at 10 µM; further: plate controls were buffer without enzyme for full effect and enzyme alone for no effect
# Bead autofluor = counter-screen for toxin protease inhibitors: compound fluorescence; compound autofluorescence counterscreen, microsphere flow cytometry; stronger effect = higher value; fluorescence intensity (concentration not given with the values); actives 3.1% (n = 360,000); in the data active means fluorescence intensity above about 16000; inconclusive means no clear call, values can overlap the other calls
# * marks the source's active call; other numbers are inactive results; u = inconclusive; x = no result shown; + = active, no number. In the library only some 6.6% were active in any assay of this set; here they are far more common. Unless noted, no stated cut-off is given here; in the data, active means inhibition above about 30%; inconclusive means no clear call, values can overlap the other calls; inactive means below that.
SMILES,GDH-TPI counter,Mtb FBA inh,BoNT-F LC inh,Anthrax LF prot,BoNT-A LC inh2,Bead autofluor
O=C1C2C(c3ccccc3)C=CC(c3ccccc3)C2C(=O)N1c1ccccn1 (stereo unspecified),11,-1,1,2,0,1983
CCN1C(=O)CSc2ccc(C(=O)NCc3ccc(OC)cc3)cc21,-12,-4,-6,-2,0,11413
CCc1ccc(NC2=NC(C(=O)NC3CCCCC3)CC(=O)N2)cc1 (stereo unspecified),9,0,6,-8,u,20212*
CC1(C)SC(=S)N(/N=C/c2ccc(O)cc2)C1N(O)C(=O)Nc1ccc([N+](=O)[O-])cc1 (stereo unspecified),35*,-1,-3,-4,0,u
CN(CC(=O)Nc1ccc(F)cc1)C(=O)CSc1nncs1,11,4,-9,-1,-2,6426
C=CCNc1nc(-c2ccccc2)nc(-n2ccnc2)n1,-16,-3,8,0,5,18305*
COc1ccc2c(COC(=O)CCS(=O)(=O)c3ccccc3)cc(=O)oc2c1,-1,134*,-5,3,1,4104
Cc1cnc(C(=O)OCC(=O)C23CC4CC(CC(C4)C2)C3)cn1,11,-1,-2,1,-3,4842
CC1(C)Cc2nc3sc4c(=O)n(CC(=O)NCc5ccccc5)cnc4c3cc2CO1,17,1,-3,0,-1,16709*
CN(C)c1ccc(C=C2C(=O)NC(=S)NC2=O)cc1,27,-7,-1,-3,-1,3874
Cc1ccc(S(=O)(=O)N2CCOCC2)cc1C(=O)OCC(=O)NC1CCS(=O)(=O)C1 (stereo unspecified),5,1,-4,0,0,2006
CCCN(CCC)CCCNC(=O)c1cc2cc3ccc(OC)cc3nc2o1,32*,+,4,0,0,2868
COc1ccc(NC(=O)C(=O)NCC2CCCN2S(=O)(=O)c2ccc(C)cc2)cc1 (stereo unspecified),-2,-2,8,0,-2,8646
CN(Cc1cnc2nc(N)nc(N)c2n1)c1ccc(C(=O)NC(CCC(=O)O)C(=O)O)cc1 (stereo unspecified),21,74*,1,-2,1,3014
CC(C)OCCCNC(=O)[C@H]1N2C(=O)c3ccccc3C2SC1(C)C (stereo partly specified),11,3,-8,6,1,3116
COc1ccc(-c2[nH]ncc2Oc2ccccc2OC)c(O)c1,-9,1,-8,-6,-4,24038*
COc1ccc(NC(=O)c2cc(-c3cccnc3)nc3c(C)c(C)ccc23)c(OC)c1,6,0,9,0,9,17562*
CCCC(c1nnnn1CCOC)N(Cc1cc2cc(C)c(C)cc2[nH]c1=O)CC1CCCO1 (stereo unspecified),14,6,-1,1,0,16616*
CN1/C(=C\C(=O)CSc2nnc(NCc3ccccc3)s2)C(C)(C)c2ccccc21,12,-4,8,15,15,8382
COC(=O)c1cc(S(=O)(=O)N2CCN(c3cccc(Cl)c3)CC2)c[nH]1,10,2,0,-10,-1,6389
Cc1ccc(-n2c(C)nnc2SCC(=O)NC2CCCC2)cc1,-12,2,2,-1,2,5085
Cc1ccc(NC2CC(=O)N(c3ccc(N4CCCCC4)cc3)C2=O)cc1 (stereo unspecified),9,0,-2,-1,-1,7540
COc1nc(OC)nc(N2CCC(C(=O)Nc3cccc4ccccc34)CC2)n1,-2,2,-4,-3,-2,23395*
CN(C(=O)c1cccc(NC(=O)Cc2ccc(NC(=O)C3CCN(C(=O)C4CCCCC4)CC3)cc2)c1)C1CC1,6,2,-3,-3,0,2887
CC(C)CNC(=O)c1coc(=O)c(Br)c1,29,14,4,-8,0,8945
SMILES,GDH-TPI counter,Mtb FBA inh,BoNT-F LC inh,Anthrax LF prot,BoNT-A LC inh2,Bead autofluor
Cc1nn(Cc2ccc(Cl)c(Cl)c2)c(C)c1NC(=O)c1cc(-c2ccco2)on1,-5,7,-4,-1,-2,21457*
Brc1ccc2c(c1)C(c1ccc(N3CCOCC3)cc1)=NNC(c1cccs1)=N2,1,-3,-1,-8,3,19294*
CCN(CC(=O)Nc1ccc(N2CCOCC2)cc1)C(=O)Cc1ccccc1,0,0,-4,-18,3,8187
CC(/C=N/NC(=O)c1nnn(-c2nonc2N)c1C(C)C)=C\c1ccccc1,33*,3,3,1,1,4094
CC1CCCCC1NC(=O)C1CCC(CNc2c(N3CCCCC3)c(=O)c2=O)CC1 (stereo unspecified),4,1,3,-2,0,4296
COc1ccc(C(=O)NCc2cccnc2)cc1OC,-1,4,-2,0,1,22834*
Cc1ccc(-n2c(C)cc(/C=N/NC(=O)c3ccncc3)c2C)cc1C,10,1,-7,-5,-1,4461
Cc1cc(=O)oc2cc(OCC(=O)N3CCN(Cc4ccc5c(c4)OCO5)CC3)ccc12,8,19,-7,2,-1,4701
O=C(Nc1ccc(OC(F)F)cc1)Nc1cccc(C(F)(F)F)c1,-7,-2,-4,-2,u,20493*
O=C(O)CC1NC(=S)N(c2ccccc2)C1=O (stereo unspecified),7,6,2,-1,1,8217
COc1cccc(C(=O)N2CCN(S(C)(=O)=O)CC2)c1,7,-3,0,-5,-1,23027*
O=C(Nc1cccc(F)c1)c1c(O)c2ccccc2[nH]c1=O,32*,1,u,-13,-4,3955
C[n+]1ccccc1/C=C/c1ccc([N+](=O)[O-])cc1,35*,-1,-64,-16,-4,3586
CC1=CC(c2ccc(Cl)cc2)n2nc(NC(=O)c3ccccc3)nc2N1 (stereo unspecified),10,15,-27,-3,-1,4230
Cc1ccccc1N=C1Nc2ccccc2N[C@]12C[C@H]1CCC(=O)N3CC[C@@H](C2)[C@@H]13,7,-1,-3,-1,-1,3898
O=C1N/C(=C/c2cccs2)C(=O)N1Cc1ccccc1F,6,4,-3,0,0,2291
Cc1cccc(Nc2c(O)nc[nH]c2=O)c1,4,-1,-3,-5,0,3398
O=C(N/N=C/c1ccc(OC(=O)c2ccccc2)cc1)c1cccnc1,0,+,0,-1,0,6216
O=c1ccccn1CCOc1ccccc1Cl,5,0,-2,-1,0,2016
COc1ccccc1NC(=O)c1cc(S(=O)(=O)NC2CCCC2)ccc1F,1,-4,0,0,-1,4719
CCOC(=O)CC(NS(=O)(=O)Cc1ccccc1)c1ccc(C)cc1 (stereo unspecified),3,4,0,1,0,2650
O=[N+]([O-])c1ccc(C2CCCC/C2=N\OCc2cccc(F)c2)c([N+](=O)[O-])c1 (stereo unspecified),22,1,-9,-4,u,23769*
c1ccc2c(c1)CC1(CCCCC1)n1nnnc1-2,12,0,-4,-3,-1,12387
Cc1cc(C)nc(SCC(=O)Nc2ccc(S(=O)(=O)NCCO)cc2)n1,2,-1,-1,0,1,23188*
CCOc1ccc(C2=CS/C(=C(\C#N)c3nnc4n3CCCCC4)N2CC)cc1,32*,-1,0,-2,0,5075
CCC(C)NC(=O)c1cc2c(=O)n3ccccc3nc2s1 (stereo unspecified),17,+,-9,-4,-1,3641
